In PubChem BioAssay (NCI):
The panel holds about 83,000 compounds, 20% with a hit somewhere; the sample as a whole holds those more often.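 Growth was measured after 48 h exposure to one concentration of compound in 96-well plates. Values under 10 count as active.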 Unmarked numbers belong to inactive results. Calls of active or inactive are those of the source.

How the values were obtained:
Test in all cases: NCI-60 one-dose screen, 48 h (100 = growth as untreated, 0 = no growth, -100 = all killed)
Conditions in all cases: 10 µM unless noted
HCT-15 colon = test system: HCT-15 colon
HT29 colon = test system: HT29 colon
SNB-75 CNS = test system: SNB-75 CNS
SNB-19 CNS = test system: SNB-19 CNS
U251 CNS = test system: U251 CNS
PC-3 prostate = test system: PC-3 prostate
SK-MEL-5 melanoma = test system: SK-MEL-5 melanoma
UACC-62 melanoma = test system: UACC-62 melanoma
SK-MEL-28 melanoma = test system: SK-MEL-28 melanoma
SK-MEL-2 melanoma = test system: SK-MEL-2 melanoma
EKVX NSCLC = test system: EKVX NSCLC
SN12C renal = test system: SN12C renal
UO-31 renal = test system: UO-31 renal
TK-10 renal = test system: TK-10 renal
ACHN renal = test system: ACHN renal
CAKI-1 renal = test system: CAKI-1 renal
A498 renal = test system: A498 renal
CCRF-CEM leukemia = test system: CCRF-CEM leukemia
MOLT-4 leukemia = test system: MOLT-4 leukemia

| Structure (SMILES) | growth (HCT-15 colon) | growth (HT29 colon) | growth (SNB-75 CNS) | growth (SNB-19 CNS) | growth (U251 CNS) | growth (PC-3 prostate) | growth (SK-MEL-5 melanoma) | growth (UACC-62 melanoma) | growth (SK-MEL-28 melanoma) | growth (SK-MEL-2 melanoma) | growth (EKVX NSCLC) | growth (SN12C renal) | growth (UO-31 renal) | growth (TK-10 renal) | growth (ACHN renal) | growth (CAKI-1 renal) | growth (A498 renal) | growth (CCRF-CEM leukemia) | growth (MOLT-4 leukemia) |
| --- | --- | --- | --- | --- | --- | --- | --- | --- | --- | --- | --- | --- | --- | --- | --- | --- | --- | --- | --- |
| COc1cc(NC(=O)c2cccc(C3CCc4c(cc(OC)c(OC)c4OC)O3)c2)cc(OC)c1OC (centres undefined) | 7.46% (active) | 3.59% (active) | 11.5% | 27.1% | 13.5% | 18.2% | -58% (active) | -28.6% (active) | 38.9% | -1.8% (active) | 35.3% | 13.2% | 3.46% (active) | 56.6% | 17.3% | 14.8% | 112% | 18.1% | 11.8% |
| Clc1cccc(Cl)c1/C=C/c1cc(/C=C/c2ccc(Br)cc2)c2ccccc2n1 | 101% | 105% | 95.9% | 92.5% | 101% | 96.2% | 104% | 83.5% | 104% | 123% | 89.8% | 93.2% | 70.2% | 126% | 100% | 73.4% | 142% | 85% | 84.8% |
| COc1cc(C2CC(c3cc(OC)c(OC)c(OC)c3)=NN2c2ccccc2)ccc1OCc1ccc(C)cc1 (centres undefined) | 86.2% | 85.7% | 84.1% | 91.7% | 96.7% | 92.9% | 92.3% | 78.8% | 103% | 88.1% | 94.1% | 95.1% | 84.8% | 118% | 99.6% | 77.8% | 102% | 106% | 91.6% |
| CC1=C(C(=O)OCc2ccccc2)C(c2c(O)cc(O)cc2O)n2c(nc3ccccc32)N1 (centres undefined) | 39% | 38.7% | 13% | 59.7% | 42.7% | 49.2% | 53% | 14.7% | 60.2% | 58% | 54.4% | 74.8% | 46.4% | 87.9% | 46.6% | 39.4% | 102% | 38.1% | 60.6% |
| Nc1nnc(-c2c[nH]c3ncc(Br)cc23)c(-c2c[nH]c3ccc(F)cc23)n1 | 25.3% | 21.8% | 33.7% | 50.6% | 45.5% | 58.6% | 0.13% (active) | 15.6% | 29.8% | 25.3% | 41.5% | 38.8% | 42.8% | 67% | 40.8% | 42.7% | 74% | 42.7% | 9.73% (active) |
| CSc1ccccc1NC(=O)c1ccc2nn(/C(C#N)=C/c3ccccn3)nc2c1 | -62.8% (active) | -91.9% (active) | 48.1% | 12.3% | -81.6% (active) | -57.7% (active) | -88.8% (active) | -89.6% (active) | -91.4% (active) | -67% (active) | -98.5% (active) | -59.2% (active) | -100% (active) | -98.4% (active) | -99% (active) | -87.3% (active) | 93.7% | -34.7% (active) | -22.3% (active) |
| CC(=O)Nc1ccc(-n2cnc3ccc(-c4ccc(O)cc4)cc32)cc1 | 52% | 102% | 56.5% | 55.5% | 37% | 47.6% | 54.6% | 46.1% | 44.3% | 50.7% | 54.8% | 29.3% | 46.2% | 89.9% | 24.7% | 29.9% | 92.8% | 30.2% | 11.3% |
| COc1ccc([C@H](C)Nc2nc(Cl)nc3ccccc23)cc1 | 56.1% | 28.8% | 93.4% | 60.6% | 74.2% | 77.1% | 5.57% (active) | 47.8% | 59.9% | 70.2% | 19.2% | 47.9% | 47.1% | 66.9% | 54.3% | 56.4% | 108% | 34.9% | 20.8% |
| CC(=O)Nc1cccc(-c2nc3cc(-c4ccc(O)cc4)ccc3n2C)c1 | 41.6% | 62.6% | 62.5% | 51.2% | 58.7% | 47.9% | -9.75% (active) | 15.7% | 27.3% | 52.6% | 35.1% | 43.8% | 38.4% | 59% | 16% | 38.5% | 86.8% | 28.3% | 9.2% (active) |
| CCCCOc1ccc(NC(=O)c2sc3nc(C)ccc3c2N)cc1 | 36.7% | 40.2% | -17.3% (active) | 0.979% (active) | 0.73% (active) | 36.8% | 3.73% (active) | 40% | 50.7% | 49.2% | 6.14% (active) | 21.1% | 1.84% (active) | -20.1% (active) | -19.3% (active) | 26.5% | 37.1% | 42% | 48% |
| CC(=O)Nc1ccc(-c2cn(-c3cccc(C(=O)Nc4ccc(N5CCN(C)CC5)cc4)c3)nn2)cn1 | 91.5% | 6.82% (active) | 99% | 49.4% | 50.8% | 72.2% | 87.8% | 114% | 101% | 92.5% | 80.9% | 80.1% | 100% | 86.5% | 88.1% | 98.2% | 160% | 40% | 59.8% |
| NC(=S)Nc1cccc(NC(N)=S)c1 | 95.1% | 113% | 97.6% | 88.3% | 88.8% | 102% | 91.4% | 70.5% | 104% | 112% | 101% | 81.9% | 70% | 107% | 96.3% | 79.7% | 101% | 96.4% | 89.7% |
| Cc1c(C(=O)NNC(=O)c2ccc(Cl)cc2)nnn1-c1ccc(Cl)cc1 | 93.5% | 92.3% | 83.6% | 95.1% | 99.8% | 95.4% | 99.5% | 86.1% | 94% | 106% | 91.5% | 94.7% | 74.1% | 96.1% | 103% | 87.2% | 105% | 88.4% | 85.4% |
| C=C1CCC2C3(C)COC(c4ccc(F)cc4)OC3CCC2(C)C1CC(O)C1=CCOC1=O (centres undefined) | 1.99% (active) | 27.8% | 60.4% | 76.4% | 59.6% | 37.6% | 21.9% | 47.9% | 41.4% | 19.9% | 62.6% | 32.1% | 43.2% | 96.6% | 30.2% | 53.3% | 118% | 21.4% | 22.5% |
| O=C(/C=C/Nc1ccc(Cl)cc1)c1ccc2c(c1)Nc1ccccc1S2 | 67.1% | 28.7% | -24.4% (active) | 9.53% (active) | 31.5% | 29.8% | 71.3% | 32% | 65.9% | 55.1% | 55.8% | 61.8% | 36.1% | 72% | 30.7% | 38.3% | 108% | 81.1% | 66.2% |
| COc1ccc(-c2c(Nn3cnnn3)no[n+]2[O-])cc1 | 31.3% | 39.4% | 29.6% | 71% | 55.4% | 59.4% | 75.7% | 47.5% | 85.5% | 82.5% | 53.7% | 33.3% | 20.8% | 62.5% | 34.1% | 25.7% | 63.9% | 40.6% | 27.9% |
